Reference: PubChem BioAssay (NCI)
The panel holds about 79,000 compounds, 15% with a hit somewhere; the sample as a whole holds those more often. Calls of active or inactive are those of the source. No stated cut-off is given here; in the data, active means growth inhibition above about 70%; inactive means the rest.

Key:
[1] = NCI Yeast Anticancer Drug Screen. Data for the wt1 strain (AID 149);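 further: 0% = growth of vehicle-treated wt1 cultures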; conditions: S. cerevisiae wt1 strain (SPY 50644) growth inhibition, hits give high values
Summary of the method: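 Each compound is tested on wt1 yeast and the loss of growth versus vehicle gives the inhibition value.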

[2] = NCI Yeast Anticancer Drug Screen. Data for the rad50EPP+ strain (AID 151);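 further: 0% = growth of vehicle-treated control cultures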; conditions: S. cerevisiae rad50 mutant strain, hits give high values
Summary of the method: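 Growth inhibition read against vehicle controls in rad50EPP+ yeast, a strain altered in DNA damage repair, after compound exposure.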

[3] = NCI Yeast Anticancer Drug Screen. Data for the mgt1 strain (AID 153); conditions: S. cerevisiae mgt1 mutant growth inhibition, hits give high values
Summary of the method: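 mgt1 yeast grown with test compound; read-out is growth inhibition versus vehicle-treated cultures.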

[4] = NCI Yeast Anticancer Drug Screen. Data for the rad50 strain (AID 155);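 further: 0% = growth of vehicle-only cultures of the same strain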; conditions: S. cerevisiae rad50 strain growth inhibition, hits give high values
Summary of the method: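 Vehicle-treated cultures provide the reference for the growth inhibition reported for compound-exposed, repair-deficient yeast.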

[5] = NCI Yeast Anticancer Drug Screen. Data for the mec2-1 strain (AID 157); conditions: S. cerevisiae mec2-1 strain, hits give high values
Summary of the method: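 Yeast mec2-1 mutant treated with compound. Readout: growth inhibition vs vehicle controls.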

[6] = NCI Yeast Anticancer Drug Screen. Data for the rad14 strain (AID 159);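 further: 0% = growth of vehicle-treated control cultures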; conditions: S. cerevisiae rad14 strain growth inhibition, hits give high values
Summary of the method: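 Inhibition of growth is reported for a repair-deficient yeast mutant following compound treatment, calculated relative to cultures that received vehicle.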

[7] = NCI Yeast Anticancer Drug Screen. Data for the sgs1 mgt1 strain (AID 161);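 further: 0% = growth of cultures given vehicle only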; conditions: S. cerevisiae sgs1 mgt1 strain, hits give high values
Summary of the method: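 Mutant yeast exposed to compound; growth scored against vehicle-only wells.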

[8] = NCI Yeast Anticancer Drug Screen. Data for the CLN2oe strain (AID 163);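 further: 0% = growth of vehicle-only control cultures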; conditions: S. cerevisiae CLN2oe strain, hits give high values
Summary of the method: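 Read-out: yeast growth inhibition, expressed relative to vehicle-only controls. The strain bears an engineered cell-cycle alteration.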

[9] = NCI Yeast Anticancer Drug Screen. Data for the cln2 rad14 strain (AID 165);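 further: 0% = growth equal to vehicle treated cultures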; conditions: S. cerevisiae cln2 rad14 strain, hits give high values
Summary of the method: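 cln2 rad14 yeast strain; compound exposure; growth inhibition read vs vehicle controls.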

[10] = NCI Yeast Anticancer Drug Screen. Data for the bub3 strain (AID 167); conditions: S. cerevisiae bub3 mutant strain, hits give high values
Summary of the method: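 Mutant yeast screening strain plus compound; vehicle-treated cultures serve as the 0% inhibition reference.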

[11] = NCI Yeast Anticancer Drug Screen. Data for the wt2 strain (AID 169); conditions: S. cerevisiae wt2 strain growth inhibition, hits give high values
Summary of the method: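 Read-out: growth inhibition versus vehicle-treated control cultures after compound exposure of the yeast strain.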

[12] = NCI Yeast Anticancer Drug Screen. Data for the mlh1 strain (AID 171);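 further: 0% = growth of vehicle-treated control cultures of the same strain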; conditions: S. cerevisiae mlh1 strain growth inhibition, hits give high values
Summary of the method: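 Read-out: growth inhibition versus vehicle controls. Strain: engineered yeast with a defined DNA repair or cell cycle defect, compound-treated.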

[13] = NCI Yeast Anticancer Drug Screen. Data for the sgs1 strain (AID 173);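 further: 0% = growth of vehicle-only control cultures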; conditions: S. cerevisiae sgs1 mutant, hits give high values
Summary of the method: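 Read-out: yeast growth inhibition relative to vehicle controls, following compound exposure of a strain with a defined DNA repair/cell cycle alteration.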

[14] = NCI Yeast Anticancer Drug Screen. Data for the mlh1 rad18 strain (AID 175); conditions: S. cerevisiae mlh1 rad18 strain growth inhibition, hits give high values
Summary of the method: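 Yeast w/ defined DNA-repair lesions; compound exposure; growth vs vehicle controls → % inhibition.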

[15] = NCI Yeast Anticancer Drug Screen. Data for the rad18 strain (AID 177); conditions: S. cerevisiae rad18 mutant growth inhibition, hits give high values
Summary of the method: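 Readout: growth inhibition vs vehicle controls. Cells: genetically altered yeast strain, DNA repair defect.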

[16] = at 5.0 µM (retest, dose inferred, filed as 0.5)
[17] = at 50.0 µM (retest, dose inferred, filed as 5.0)

Measured: growth inhibition

O=C1OC(c2ccc(Cl)cc2)Sc2ccccc21 (stereo not drawn)
inactive: [1]; at 1.2 µM 1% | [1]; at 3.7 µM 6% | [1]; at 11.0 µM 17% | [2]; at 1.2 µM 11% | [2]; at 3.7 µM 28% | [2]; at 11.0 µM 45% | [2]; at 33.0 µM 61% | [2]; at 100.0 µM 58% | [3]; at 1.2 µM 6% | [3]; at 3.7 µM 8% | [3]; at 11.0 µM 17% | [4]; at 1.2 µM 7% | [4]; at 3.7 µM 13% | [4]; [16] 5% | [4]; at 11.0 µM 62% | [5]; at 1.2 µM 9% | [5]; at 3.7 µM 17% | [5]; [16] -7% | [5]; at 11.0 µM 33% | [5]; [17] 35% | [6]; at 1.2 µM 7% | [6]; at 3.7 µM 11% | [6]; at 11.0 µM 25% | [7]; [16] 4% | [7]; [17] 52% | [8]; at 1.2 µM 9% | [8]; at 3.7 µM 13% | [8]; at 11.0 µM 27% | [9]; [16] -61% | [9]; [17] -14% | [9]; at 50.0 µM -26.9% | [10]; at 1.2 µM 11% | [10]; at 3.7 µM 15% | [10]; [16] 7% | [10]; at 11.0 µM 29% | [10]; [17] 46% | [11]; at 1.2 µM 6% | [11]; at 3.7 µM 6% | [11]; at 11.0 µM 31% | [12]; at 1.2 µM 6% | [12]; at 3.7 µM 12% | [12]; at 11.0 µM 27% | [13]; at 1.2 µM 2% | [13]; at 3.7 µM 11% | [13]; at 11.0 µM 37% | [14]; [16] 16% | [15]; at 1.2 µM 6% | [15]; at 3.7 µM 15% | [15]; at 11.0 µM 68%
active: [1]; at 33.0 µM 88% | [1]; at 100.0 µM 98% | [3]; at 33.0 µM 97% | [3]; at 100.0 µM 94% | [4]; at 33.0 µM 95% | [4]; [17] 88% | [4]; at 50.0 µM 83.8% | [4]; at 100.0 µM 92% | [5]; at 33.0 µM 96% | [5]; at 50.0 µM 86.5% | [5]; at 100.0 µM 98% | [6]; at 33.0 µM 98% | [6]; at 100.0 µM 98% | [7]; at 50.0 µM 85% | [8]; at 33.0 µM 97% | [8]; at 100.0 µM 97% | [10]; at 33.0 µM 96% | [10]; at 50.0 µM 93.9% | [10]; at 100.0 µM 97% | [11]; at 33.0 µM 84% | [11]; at 100.0 µM 98% | [12]; at 33.0 µM 97% | [12]; at 100.0 µM 98% | [13]; at 33.0 µM 96% | [13]; at 100.0 µM 97% | [14]; [17] 86% | [14]; at 50.0 µM 95% | [15]; at 33.0 µM 96% | [15]; at 100.0 µM 94%

CCC(C)C(=O)OCC(=O)c1ccc(-c2ccccc2)cc1 (stereo not drawn)
inactive: [1]; at 1.2 µM -1% | [1]; at 3.7 µM -2% | [1]; at 11.0 µM -2% | [1]; at 33.0 µM -5% | [1]; at 100.0 µM -7% | [2]; at 1.2 µM 1% | [2]; at 3.7 µM 3% | [2]; at 11.0 µM 8% | [2]; at 33.0 µM 10% | [2]; at 100.0 µM 9% | [3]; at 1.2 µM 0% | [3]; at 3.7 µM -1% | [3]; at 11.0 µM 1% | [3]; at 33.0 µM -4% | [3]; at 100.0 µM -35% | [4]; at 1.2 µM 0% | [4]; at 3.7 µM 0% | [4]; [16] 13% | [4]; at 11.0 µM 0% | [4]; at 33.0 µM 1% | [4]; [17] -8% | [4]; at 50.0 µM -8.9% | [4]; at 100.0 µM -2% | [5]; at 1.2 µM -3% | [5]; at 3.7 µM -2% | [5]; [16] -3% | [5]; at 11.0 µM -2% | [5]; at 33.0 µM -4% | [5]; [17] 0% | [5]; at 50.0 µM 2.3%
